Bioassay records (PubChem)
Only some compounds are listed: those with a hit (about 5.7% of all), similar ones and a draw of the others.
AHR activator: activators of human aryl hydrocarbon receptor. P35869. AHR-responsive luciferase reporter cells, luminescence. actives 2.5% (n = 320,000). activation, % at 5 µM; in the data active = activation above about 47%
ssDAF-12 act: S. stercoralis DAF-12 activation, primary screen. HEK293 ssDAF-12/GRIP1 lit1-tk-luc reporter, luminescence; % of 3 µM dafachronic acid response. activation, % at 6.8 µM. actives 1% (n = 370,000);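 active = activation above the mean over all tested compounds plus 3 SD, cut at about 0.9% in these data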
DAX1 inh-1: inhibitors of DAX1 repression of SF-1 activated StAR promoter. inhibition, % at 6.8 µM. HEK293T StAR-luciferase reporter, SF-1/DAX-1 repression relief. AID 652010. actives 1.1% (n = 370,000);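 active = inhibition above the mean over all tested compounds plus 3 SD, cut at about 3.6% in these data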;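 also: higher inhibition means more luminescence from relief of DAX-1 repression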
DAX1 inh-2: inhibitors of human orphan nuclear receptor DAX1 (NR0B1). actives 0.99% (n = 340,000). AID 504766. P51843. HEK293 Gal4-DAX1 luciferase reporter, luminescence. inhibition, % at 6.75 µM;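 active = inhibition above the mean over all tested compounds plus 3 SD, cut at about 4.2% in these data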;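 also: inhibition shows as a rise in luminescence from relieved DAX1 repression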
hgDAF12 agonist: agonists of H. glycines DAF-12 nuclear receptor; actives 1.8% (n = 370,000); activation, % at 6.8 µM; HEK293 GAL4-hgDAF12 UAS-luciferase reporter, agonist luminescence; normalized to butyrate control;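 active = activation above a cutoff set at the mean of all screened compounds plus 3 SD, cut at about 10% in these data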
hcDAF12 agonist: H. contortus DAF-12 activation, primary screen. HEK293 hcDAF-12 lit1-tk-luc reporter, luminescence; 0% DMSO, 100% Δ7-dafachronic acid. activation, % at 6.8 µM. actives 1.4% (n = 370,000);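 active = activation above the mean of all tested compounds plus 3 SD, cut at about 5.5% in these data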
LXRb hcDAF ctr: counter-screen for hcDAF-12 agonists: agonists of human LXR-beta; shares compounds with hcDAF12 agonist; HEK293 Gal4-LXR tk-luc reporter, luminescence, 24 h; normalized: DMSO 0%, positive control 100%; activation, % at 6.8 µM; 3,400 tested, under 10 active;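 active = mean percent activation of the reporter above a cutoff set as the average over tested compounds plus their standard deviation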
hcDAF12 conf: confirmation of H. contortus DAF-12 agonists; shares compounds with hcDAF12 agonist; HEK293 hcDAF-12 lit1-tk-luc reporter, luminescence; % of Δ7-dafachronic acid response; activation, % at 6.8 µM; actives 61% (n = 3,400);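 active = mean activation across triplicate tests above the threshold derived from the earlier primary screen, cut at about 5.5% in these data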
hgDAF12 conf: hgDAF-12 agonism, confirmation assay | HEK293 GAL4-hgDAF12 luciferase reporter, agonist mode; percent of butyrate response | actives 80% (n = 3,300) | shares compounds with hgDAF12 agonist | activation, % at 6.8 µM | AID 743050;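 active = mean activation over triplicate wells above the hit cutoff derived from the earlier primary screen, cut at about 11% in these data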
LXRb DAF12 ctr: activates human LXR-beta, counter-screen for DAF-12 agonists | 3,300 tested, under 10 active | activation, % at 6.8 µM | shares compounds with hgDAF12 agonist | HEK293 Gal4-LXR luciferase reporter, 24 h | AID 743051;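 active = mean activation of the triplicate above a set limit carried over from the primary screen, none filed active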
Numbers stand for hits; 0 = inactive; - = not tested or not shown.

SMILES	AHR activator	ssDAF-12 act	DAX1 inh-1	DAX1 inh-2	hgDAF12 agonist	hcDAF12 agonist	LXRb hcDAF ctr	hcDAF12 conf	hgDAF12 conf	LXRb DAF12 ctr
Cc1nc2nc(C)c(NS(=O)(=O)c3ccc(CC(C)C)cc3)c(=O)n2[nH]1	0	0	0	0	0	0	-	-	-	-
Cc1c(C(=O)NCc2ccccc2F)oc2ccccc12	0	0	0	0	0	0	-	-	-	-
COc1ccc(-c2ncc3ccccn23)cc1	0	0	0	0	0	0	-	-	-	-
COCCn1c(SCC(=O)Nc2ccc(C(C)=O)cc2)nc2c([nH]c3ccccc32)c1=O	0	0	0	0	0	0	-	-	-	-
Nn1c(SC/C=C/c2ccccc2)nnc1-c1ccco1	0	0	0	0	0	0	-	-	-	-
COc1ccc(-c2noc(CN3CCN(c4ccccc4F)CC3)n2)cc1OC	0	0	0	0	0	0	-	-	-	-
O=C(CCCc1ccccc1)NC12CC3CC(CC(C3)C1)C2	0	1.2	0	0	17	8.4	0	6.9	15	0
Cc1cccc(-n2ncc3c(NCCCO)ncnc32)c1	0	0	0	0	12	6.6	0	0	-	-
O=C(Nc1cnc2ccccc2c1)c1ccco1	0	0	0	0	15	7.1	0	0	18	0
Cc1cc(C(=O)NNCc2ccccc2)no1	0	0	0	0	0	0	-	-	-	-
O=C(Nc1nc2ccc(Cl)cc2s1)c1ccco1	0	0	0	0	16	7.4	0	6.6	17	0
COc1ccc2c(c1)CC/C(=C/c1ccco1)C2=O	0	0	4.2	0	16	8.6	0	6.2	16	0
O=C(COc1ccccc1)N1CCc2ccccc21	0	0	0	0	14.1	8.5	0	6.4	11.9	0
O=C(Cc1ccccc1[N+](=O)[O-])Nc1ccc(S(=O)(=O)N2CCCC2)cc1	0	1.0	0	0	0	9.7	0	0	-	-
COc1ccc(N2C(=O)CC(C#N)=C2N)cc1	0	0	0	0	0	0	-	-	-	-
O=C(Nc1nc2ccccc2n1CCN1CCCC1)c1ccc(Cl)cc1	54	0	0	0	18	7.3	0	9.5	16	0
CCN(CC)c1ccc(C(=O)OCC(=O)Nc2ncccn2)cc1	0	0	0	0	0	0	-	-	-	-
COC(=O)C(C)(C)ONC(=O)Nc1ccc(C)cc1	0	0	0	0	0	0	-	-	-	-
O=[N+]([O-])c1ccc(/C=C/c2ccc3ccccc3n2)cc1	0	1.0	3.8	0	23.7	10.6	0	9.7	13.4	0
O=C(Nc1ccc(S(=O)(=O)N2CCCC2)cc1)c1cncc(Br)c1	0	0	0	0	0	0	-	-	-	-
CCCCn1c(-c2cc(Cl)ccc2OC)n[nH]c1=S	0	0	0	0	0	0	-	-	-	-
COCCCNC(=S)N/N=C/c1cccc(OC)c1O	0	0	0	-	0	0	-	-	-	-
O=C(OCC(=O)c1c[nH]c2ccccc12)c1cncc(Br)c1	0	0	0	0	0	0	-	-	-	-
O=C(N/N=C/c1cccnc1)c1[nH]ncc1Br	0	0	0	0	13	6.8	0	0	0	0
O=C(Nc1ccc2[nH]c(=S)sc2c1)Nc1ccccc1F	0	1.7	0	0	15	7.4	0	8.0	20	0
SMILES	AHR activator	ssDAF-12 act	DAX1 inh-1	DAX1 inh-2	hgDAF12 agonist	hcDAF12 agonist	LXRb hcDAF ctr	hcDAF12 conf	hgDAF12 conf	LXRb DAF12 ctr
O=C(Nc1cccc2ccccc12)c1ccc2sc([C@@H]3O[C@H](CO)[C@@H](O)[C@H]3O)nc2c1	-	0	0	-	0	0	-	-	-	-
CCOC(=O)C1=C(CN2CCN(CCC#N)CC2)NC(=O)NC1c1ccc2c(c1)OCO2 (configuration not stated)	0	0	0	0	0	0	-	-	-	-
COc1ccc(-n2c(SCC(=O)Nc3cc(C)on3)nc3c(c2=O)SCC3)cc1OC	0	0	0	0	0	0	-	-	-	-
COc1cccc(/C=N/Nc2ccc([N+](=O)[O-])cc2)c1O	0	0	0	0	25	7.3	0	7.2	21	0
Cc1cccnc1NC(=O)c1ccc(Cl)c(S(=O)(=O)N2CCCC2)c1	0	0	0	0	0	0	-	-	-	-
CC(C)COc1ccc(-c2cc(C(=O)NN)[nH]n2)cc1	0	2.2	4.0	0	20.2	12.9	0	0	0	0
CCC(=O)Nc1ccc2oc(-c3cccc(C)c3)nc2c1	0	0	4.2	0	14.8	6.9	0	7.9	16.3	0
Cc1ccc(CN2CC[C@H]3C=CCc4cccc(c43)C2)cc1	0	0	0	0	0	0	-	-	-	-
COC(=O)c1c(-c2ccc(C(C)(C)C)cc2)csc1NC(=O)C1C2CCC(O2)C1C(=O)O (configuration not stated)	0	0	0	0	0	0	-	-	-	-
O=C(O)c1cccc(-c2nnn(Cc3ccccc3Cl)n2)c1	0	2.0	4.4	0	13.5	6.7	0	8.5	22.3	0
Cc1nn(-c2ccc(F)cc2)c2nc(N)c(C#N)c(-c3ccc(O)c(O)c3)c12	-	0	0	0	0	0	-	-	-	-
O=C1Nc2ccc(Br)cc2C12NNc1ccccc1O2 (configuration not stated)	60	0	0	0	0	6.9	0	0	-	-
COc1ccccc1NC(=O)C1CCN(S(=O)(=O)c2cccc3nonc23)CC1	0	0	0	0	0	0	-	-	-	-
Cc1oc(-c2ccc(-c3ccccc3)cc2)nc1CN(CCO)C(C)C	0	1.6	0	0	14	7.2	0	17	-	-
Cc1ccccc1NCC(=O)N/N=C/c1ccc[nH]1	-	0	-	-	0	0	-	-	-	-
CCCCC(CC)C(=O)Nc1ccc(C#N)cc1 (configuration not stated)	0	0	0	0	0	0	-	-	-	-
COc1ccc(C(=O)Nc2ccc(S(=O)(=O)Nc3cc(C)nc(C)n3)cc2)cc1OC	0	0	0	0	0	0	-	-	-	-
COc1ccc(S(=O)(=O)Nc2cccc(SC)c2)cc1C(=O)N1CCOCC1	0	0	0	0	0	0	-	-	-	-
Cc1ccc(NC(=O)N2CCc3ccccc32)cc1	0	1.1	3.7	0	15.3	10.4	0	11.4	23.4	0
O=C(N/N=C/c1c[nH]c2ccccc12)c1cc(-c2ccc(-c3ccccc3)cc2)n[nH]1	0	0	0	0	14.5	7.8	0	0	0	0
